# Screens: PubChem BioAssay, National Center for Advancing Translational Sciences (NCATS)
# VDR inhibitor = Inhibitors of the vitamin D receptor (VDR): qHTS; Vitamin D3 receptor (Homo sapiens), P11473; VDR-SRC2-3 peptide fluorescence polarization, 2 h; Potency, µM, without a hit: max response, negative = inhibition, usual class: inhibitors; 0.93% of 400,000 active; also: % is scaled to controls: 0 for no effect and ±100 for the full control effect
#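 Measured by FP: displacement of SRC2-3 coactivator peptide from VDR by library compounds, following a two-hour ambient incubation.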
# PKM2 act = qHTS Assay for Activators of Human Muscle isoform 2 Pyruvate Kinase; Pyruvate kinase PKM (Homo sapiens), P14618; 0.34% of 260,000 active; Potency, µM (highest dose often 57.5 µM), for inactives: at the highest dose activation, hits mostly activators; purified PKM2, Kinase-Glo ATP luminescence, activation; response scale: 0% is enzyme alone, no compound; also: % is scaled to controls: 0 for no effect and ±100 for the full control effect; nearly all actives have a fitted effect of over 55% in size
# Target sequence (P14618 whole entry, looked up, canonical isoform): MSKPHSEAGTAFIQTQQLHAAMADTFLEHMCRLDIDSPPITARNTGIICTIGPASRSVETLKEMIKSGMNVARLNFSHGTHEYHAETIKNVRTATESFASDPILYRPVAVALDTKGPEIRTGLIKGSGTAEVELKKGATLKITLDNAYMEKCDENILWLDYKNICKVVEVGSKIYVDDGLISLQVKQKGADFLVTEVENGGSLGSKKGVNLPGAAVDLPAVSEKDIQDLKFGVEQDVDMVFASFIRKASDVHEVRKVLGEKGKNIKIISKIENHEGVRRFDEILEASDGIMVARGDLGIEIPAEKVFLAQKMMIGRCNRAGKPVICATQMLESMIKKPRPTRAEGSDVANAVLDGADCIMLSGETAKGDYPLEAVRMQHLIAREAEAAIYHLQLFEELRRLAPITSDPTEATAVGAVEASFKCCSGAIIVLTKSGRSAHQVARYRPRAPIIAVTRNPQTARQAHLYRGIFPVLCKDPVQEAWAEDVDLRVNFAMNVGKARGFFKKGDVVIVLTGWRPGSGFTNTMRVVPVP
#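 Kinase-Glo luminescence reports ATP generated from ADP (0.1 mM) and PEP (0.5 mM) by purified hPK-M2 after 1 h at room temperature, pH 7.2 imidazole buffer; intermediate enzyme activity allows detecting inhibitors and activators.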
# GLS inhibitor = qHTS for Inhibitors of Glutaminase (GLS) | Glutaminase kidney isoform, mitochondrial (Homo sapiens), O94925 | GLS enzymatic activity, qHTS titration | Potency, µM (highest dose often 45.5 µM), for inactives: top-dose activity change, negative = inhibition, hits mostly inhibitors | 0.21% of 410,000 active | AID 624170, 2012; also: % is scaled to controls: 0 for no effect and ±100 for the full control effect
#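 Glutamate formation by hKGA was monitored fluorometrically using coupled glutamate oxidase, HRP and Amplex Red. Substrate was added as 1 mM L-glutamine solution; incubation was 30 min at RT after an initial read.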
# Mito fusion yeast = qHTS Assay for Small Molecule Inhibitors of Mitochondrial Division or Activators of Mitochondrial Fusion; S. cerevisiae fusion-defective mutant growth rescue, CellTiterGlo 48 h; Potency, µM (series often up to 46.1 µM), without a hit: at the top dose growth rescue (activation), most hits filed as activators; 0.23% of 320,000 active; also: % of control where 0% means no effect; nearly all actives have a fitted effect of over 45% in size
#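 Yeast fusion mutant, YPEG (non-fermentable carbon), compound, 48 h at 37C non-permissive; CellTiterGlo added, 10 min RT, luminescence read. Rescued growth = division inhibition.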
# GCN5L2 inh = qHTS Assay for Inhibitors of GCN5L2 | Histone acetyltransferase KAT2A (Homo sapiens), Q92830 | GCN5L2 HAT assay, ThioGlo1 CoA-SH fluorescence | Potency, µM (doses to about 58.9 µM), for inactives: at the top dose activity change, negative = inhibition, most hits filed as inhibitors | 0.21% of 390,000 active; also: % is scaled to controls: 0 for no effect and ±100 for the full control effect
#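 GCN5L2 (20 nM) in 50mM HEPES pH 7.5, 0.1mM EDTA, 0.01% Tween-20 preincubated 15 min with compounds at room temperature. Reaction started with H3(1-25) 75uM, acetyl-CoA 70uM, ThioGlo1 50uM; CoA-thiol fluorescence (Ex340/Em540) read at 0 and 20 min.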
# PLK1 PBD inh = qHTS for Inhibitors of PLK1-PDB (polo-like kinase 1 - polo-box domain): Primary Screen. Serine/threonine-protein kinase PLK1 (Homo sapiens), P53350. Plk1 PBD binding of FITC phosphopeptide, fluorescence polarization. Potency, µM, inactives show max response, negative = inhibition, most hits filed as inhibitors. 2.8% of 360,000 active. AID 720504, 2013; also: series mostly up to about 57 µM; % is scaled to controls: 0 for no effect and ±100 for the full control effect; nearly all actives have a fitted effect of over 65% in size
# * hit, by the source's call; ? = inconclusive; / = no result shown; [ ] = another dose, or the depositor's remark. Shown are actives, neighbours in structure and some others; about 3.4% of the full set was active somewhere. Calls follow the shape of the dose curve; as a rule, active = well fitted curve in the direction sought with a large enough effect; inconclusive = small, poorly fitted or top-dose-only effect, or another doubt; inactive = no such curve, though single readings can be large; an effect the other way counts as inactive or inconclusive. Potency is read from the fitted curve at half-maximal effect.
SMILES,VDR inhibitor,PKM2 act,GLS inhibitor,Mito fusion yeast,GCN5L2 inh,PLK1 PBD inh
COc1ccccc1NCC(=O)c1ccc(Cl)cc1,79µM*,/,20%,-4%,9%,-12%
CCn1c(COc2ccccc2OC)nc2ccccc21,-9%,?,0%,-8%,-1%,-16%
Cc1c(NC(=O)c2cccc(NC(=O)C(C)Oc3ccccc3)c2)c(=O)n(-c2ccccc2)n1C (stereo not given),/,/,1%,/,/,-5%
COc1cc(Cl)c(C)cc1NC(=O)CC(c1ccc(F)cc1)N1Cc2ccccc2C1=O (stereo not given),20%,/,-6%,/,-11%,/
c1ccc(Nc2nc(-c3ccoc3)nc3ccccc23)cc1,28µM*,/,/,/,?,/
CCC1=NN2C(=N)/C(=C\c3cccn3-c3c(C)cccc3C)C(=O)N=C2S1,12%,-2%,-2%,-2%,-13%,?
CCn1cnc2cc(NC(=O)COc3ccc(C)cc3)ccc21,-13%,/,-11%,/,/,-23%
Cc1c(C)c2c(OCC(=O)N3CCC(C(=O)O)CC3)cc3c(c2oc1=O)CCC(C)(C)O3,1%,0%,3%,0%,16µM*,-10%
CCOc1cc2[nH]c(=S)n(Cc3ccc(C(=O)NCC(OC)OC)cc3)c(=O)c2cc1OCC,15%,-1%,/,-3%,-3%,-1%
CCC(=O)NCC(=O)OCC(=O)c1ccccc1,-26%,-16%,25µM*,-4%,3%,3µM*
COc1ccc(-c2csc(N3CCN(c4cc5c(cc4Cl)nc(-c4ccncc4)n5CCOCCO)CC3)n2)cc1,-24%,0%,7%,-10%,-6%,27µM*
COc1ccc(OC)c(NC(=O)COc2coc(CN3CCc4ccccc43)cc2=O)c1,18%,/,5%,-8%,-13%,-5%
COc1ccc(S(=O)(=O)CC(=O)c2cc3cccc(C)c3oc2=O)cc1,-25%,/,-1%,-2%,-19%,27µM*
C=CC1=C(C(=O)O)N2C(=O)[C@@H](NC(=O)/C(=N\O)c3csc(N)n3)[C@H]2SC1 (stereo in doubt),-4%,/,?,/,/,-20%
CCCCc1ccc(S(=O)(=O)Nc2ccc(C)c(NS(C)(=O)=O)c2)cc1,-2%,0%,-13%,8%,-7%,1%
COc1ccccc1C(=O)Nc1ccc2c(c1)nc1n2CCN(C2CCCCC2)C1,?,4%,20%,-1%,-1%,17µM*
O=C(CN1CCN(S(=O)(=O)c2ccccc2)CC1)Nc1ccc([N+](=O)[O-])cc1,7%,-5%,7%,0%,1%,-1%
COc1ccc(NC(=S)N(CCN(C)C)C(C)c2ccco2)cc1Cl (stereo not given),-22%,3%,1%,-6%,4%,24µM*
O=C(NC(NNc1ccc([N+](=O)[O-])cc1)(C(F)(F)F)C(F)(F)F)c1ccccc1Cl,79µM*,5%,0%,1%,-1%,?
CCCCN(C=O)c1c(CC)nc2c(OCc3ccc(Cl)cc3Cl)cccn12,/,/,-1%,/,/,0%
O=S(=O)(/C=C/C=C/S(=O)(=O)c1ccccc1)c1ccccc1,?,/,8%,/,/,2.7µM*
Cc1ccc(Cn2c(SCC(C)C)nc3c2c(=O)[nH]c(=O)n3C)cc1,-12%,-3%,-11%,0%,-5%,24µM*
Cn1cc(P(=S)(N2CCOCC2)N2CCOCC2)cc1P(=O)(N1CCOCC1)N1CCOCC1,?,1%,13%,2%,-15%,13µM*
CSc1ccccc1OCc1cc(C(=O)N(C)CCn2nc(C)cc2C)no1,?,/,?,-4%,1%,3.4µM*
COc1ccc(N/C(C)=C/C(=S)Nc2ccccc2)cc1,-7%,0%,13µM*,0%,18%,-13%
SMILES,VDR inhibitor,PKM2 act,GLS inhibitor,Mito fusion yeast,GCN5L2 inh,PLK1 PBD inh
COC(=O)[C@@]1(Cc2ccccc2-c2ccco2)C=C[C@H](C)[C@@H](c2ccccc2)N1C(=O)C(F)(F)F,45µM*,/,/,/,/,/
CCc1ccc(C(=O)c2cn(CC(=O)Nc3ccc(C)c(C)c3)c3ccccc3c2=O)cc1,-15%,/,-1%,/,-18%,/
COc1cc(Cl)c(C)cc1NC(=O)CCCN1C(=O)CCC1=O,-14%,1%,0%,-2%,-2%,-4%
Cc1onc(-c2ccccc2Cl)c1C(=O)NCc1ccco1,-14%,22%,10µM*,1%,-11%,-18%
COc1ccc(NS(=O)(=O)c2ccc(-n3nnc4ccccc43)c([N+](=O)[O-])c2)cc1,9%,-5%,3%,7%,-1%,-6%
Nc1cc(N)nc(SCC(=O)NNC(=O)Cc2ccccc2)n1,8%,0%,0%,17%,0%,-6%
O=[N+]([O-])c1cc(C(F)(F)F)ccc1NCCc1ccccn1,-12%,/,1%,/,/,-11%
Oc1cc2ccccc2cc1-c1n[nH]c(=S)o1,?,-19%,23%,-2%,-5%,12µM*
CC(C)n1c(=O)[nH]c2ccccc21,8%,-1%,2%,6%,-7%,-6%
CC(NC(=O)Cn1cc(C(=O)C2CC2)c2ccccc21)c1ccccc1 (stereo not given),-24%,1%,1%,-1%,-17%,30µM*
Cc1ccnc(SCC(=O)c2ccc([N+](=O)[O-])cc2)n1,-29%,-2%,6%,2%,25%,-18%
CCOC(=O)CSc1nc(N)c(C#N)c(-c2ccc(OCC)cc2)c1C#N,18%,-9%,3%,-1%,-4%,-10%
O=C(NCCCc1ccccc1)c1cccc(NC(=O)C2CC2)c1,9%,/,-2%,/,/,-13%
COc1ccc(CCC(=O)NCc2nc3cccnc3n2Cc2cccc(OC)c2)cc1,3%,/,4%,/,-10%,/
CC(C)CNC(=O)c1ccc(C2SCC(=O)N2Cc2ccccc2)cc1 (stereo not given),79µM*,-7%,-21%,-3%,2%,24µM*
CC1=CC(=C(c2ccc(N)cc2)c2ccc(N)cc2)C=CC1=N,?,/,19%,/,-15%,/
O=C1CCC(C(=O)OCC(=O)c2ccccc2)N1 (stereo not given),?,10%,-11%,-1%,-1%,27µM*
Cc1cccc(-n2ccnc2SCC(=O)Nc2ccccc2C(F)(F)F)c1,6%,/,-12%,/,-12%,/
CCOc1ccc(-c2c(C(=O)N/N=C/c3ccoc3)nnn2-c2nonc2N)cc1,-9%,1%,-14%,-7%,-3%,-12%
CCC(C)NC(=O)C1CCC(CNS(=O)(=O)c2ccc3c(c2)CC(C)N3C(C)=O)CC1 (stereo not given),?,/,10%,2%,-2%,24µM*
